LMP1 NFkB inh: Epstein-Barr LMP1 NF-kappaB reporter inhibition; LMP1-induced NF-kappaB luciferase reporter cells, luminescence; inhibition, % at 12.5 µM; 350,000 compounds, 0.69% hits; AID 504558; in the data active = inhibition above about 41%;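 also: 0% = neutral control wells and 100% = reference inhibitor control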
TROY NFkB inh: inhibitors of TROY-dependent NF-kB signaling. AID 1347056. inhibition, % at 10 µM. Q293 LMP1-TROYcd NF-kB luciferase reporter, 4 h. 360,000 compounds, 0.98% hits;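 active = compounds whose plate-normalised and pattern-corrected inhibition of the luciferase reporter signal at the single screening dose is 50% or more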
TWEAK Fn14 block: inhibitors of TWEAK-Fn14 interaction signaling | TWEAK-stimulated Fn14 reporter cells, luciferase luminescence, 8 h | inhibition, % at 10 µM | 360,000 compounds, 2% hits | AID 1159606; in the data active = inhibition above about 50%
TRPM1 prom inh: MITF TRPM1 promoter inhibition in SK-MEL-5 cells; SK-MEL-5 TRPM1 promoter luciferase, 24 h; inhibition, % at 12.5 µM; 330,000 compounds, 0.83% hits; AID 488899;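 active = mean inhibition across replicates of 60% or more, whatever share of single replicates reaches that level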
LGR2 inh: Drosophila LGR2 receptor signaling inhibition; AID 720647; 380,000 compounds, 0.35% hits; inhibition, % at 9.99 µM; HEK293 LGR2, CRE-luciferase, bursicon-stimulated, 4 h;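 active = drop in luminescence signal, shown as inhibition above about 50% in the replicate tests, limit read from the data, passing the limit was not always enough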;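 also: agonist challenge used bursicon conditioned medium at about half maximal strength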
MITF act: MITF TRPM1 promoter activation in melanoma cells | SK-MEL-5 TRPM1-promoter luciferase, 24 h; % of positive control, neutral wells = 0 | activation, % at 12.5 µM | 300,000 compounds, 0.75% hits | AID 588334;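 active = mean activation of at least 80% with every replicate also reaching 80%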;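 also: 0% = neutral control wells and 100% = parthenolide positive control wells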
Starred values were filed as active, the others as inactive. Most compounds without a hit are left out; they make up all but 3% or so of the library.

`CC(C)NC(=O)Nc1ccc2c(c1)CC(=O)N([C@@H](C)CO)C[C@@H](C)[C@@H](CN(C)S(C)(=O)=O)O2` gave LGR2 inh -3.
`N#CCCn1cc(C(=O)Nc2ccccn2)c(-c2ccccc2)n1` gave LMP1 NFkB inh 69*, TROY NFkB inh -6, TWEAK Fn14 block -10, TRPM1 prom inh 0, LGR2 inh -4 and MITF act -1.
c1cc(N2CCOCC2)ccc1-c1ccc2nncn2c1 was read as TROY NFkB inh 86*, TWEAK Fn14 block 90* and LGR2 inh -8.
Screening CNC(=O)c1cc(Oc2ccc(NC(=O)Nc3ccc(Cl)c(C(F)(F)F)c3)cc2)ccn1 returned LMP1 NFkB inh 68*, TROY NFkB inh 62*, TWEAK Fn14 block 84*, TRPM1 prom inh 17 and MITF act -13.
`NS(=O)(=O)c1ccc(N/N=C2/CCCc3ccccc32)c([N+](=O)[O-])c1` gave LMP1 NFkB inh 12, TROY NFkB inh 2, TWEAK Fn14 block -41, TRPM1 prom inh -10, LGR2 inh -1 and MITF act 13.
`C[C@H](CO)N1C[C@H](C)[C@H](CN(C)C(=O)C2CCCCC2)Oc2ncc(C#Cc3ccccc3F)cc2C1=O` gave LGR2 inh 3.
O=C(Nc1cc(Sc2nc3ccccc3s2)cc([N+](=O)[O-])c1)c1cccc(F)c1F was read as LMP1 NFkB inh 8, TROY NFkB inh 24, TWEAK Fn14 block 58*, TRPM1 prom inh -15, LGR2 inh -3 and MITF act 17.
`COc1ccc(CN(C)C[C@@H]2OCCCC[C@@H](C)Oc3ccc(NC(=O)NC4CCCCC4)cc3C(=O)N([C@@H](C)CO)C[C@H]2C)cc1` gave LGR2 inh 11.
Screening O=C(/C=C/c1ccco1)NCCc1ccccc1 returned LMP1 NFkB inh -27, TROY NFkB inh 8, TWEAK Fn14 block -8, TRPM1 prom inh -59, LGR2 inh -41 and MITF act 63.
NNC(=O)CN1CCN(c2ncc(C(F)(F)F)cc2Cl)CC1 was read as LMP1 NFkB inh -17, TROY NFkB inh 20, TWEAK Fn14 block 3, TRPM1 prom inh 3, LGR2 inh -10 and MITF act -5.
`CCOc1ccc(-c2ccc(SCC(=O)NC3CCCCC3)nn2)cc1` gave LMP1 NFkB inh -6, TROY NFkB inh -24, TWEAK Fn14 block -29, TRPM1 prom inh -90, LGR2 inh -14 and MITF act 94*.
CC(C)(C)c1ccc(/C=N/Nc2cccc(C(=O)O)c2)cc1 was read as LMP1 NFkB inh 72*, TROY NFkB inh -55, TWEAK Fn14 block -40, TRPM1 prom inh 61*, LGR2 inh 40 and MITF act -59.
Screening O=C(C[C@@H]1CC[C@@H]2[C@H](COC[C@@H](O)CN2CC2CCCC2)O1)NCc1ccc(Cl)cc1 returned LGR2 inh -23.
O=C(O)c1cc2nc3c(c(C(F)(F)F)n2n1)CCCC3 was read as LMP1 NFkB inh 7, TROY NFkB inh 12, TWEAK Fn14 block 13, TRPM1 prom inh 2, LGR2 inh -4 and MITF act -1.
CN(c1ccccc1)c1ccc(/C=N/N2CCOCC2)cc1 was read as LMP1 NFkB inh -17, TROY NFkB inh -46, TWEAK Fn14 block 6, TRPM1 prom inh -145, LGR2 inh -40 and MITF act 144*.
`O=C(C[C@H]1C=C[C@@H](NC(=O)Nc2ccccc2F)[C@H](CO)O1)NCc1ccc(F)cc1` gave LGR2 inh 5.
O=c1cc(-c2ccsc2)oc2ccc(-c3ccc4cc[nH]c4c3)cc12 was read as LMP1 NFkB inh -40, TROY NFkB inh -21, TWEAK Fn14 block -40, TRPM1 prom inh -105, LGR2 inh -92 and MITF act 115*.
`CCCSc1nnc(Sc2nnnn2-c2ccccc2)s1` gave LMP1 NFkB inh 37, TROY NFkB inh 4, TWEAK Fn14 block 82* and TRPM1 prom inh 52.
Screening O=C(NCC[C@@H]1CC[C@H](NC(=O)c2cnccn2)[C@@H](CO)O1)Nc1ccc(F)cc1 returned LGR2 inh 15.

High-throughput results from PubChem.
